Test results taken from PubChem BioAssay (NCI).
About 79,000 compounds went through this panel and 15% of them were active in at least one assay; those are over-represented in the sample as a whole. Active and inactive are the calls of the source. Rule as the data show it: active = growth inhibition above about 70%; inactive = the rest. Where a SMILES comes first, the peptide text is derived from it. The star is where a group is joined. Cbz = O=C(OCc1ccccc1)*; OBn = c1ccc(CO*)cc1

Experiment: NCI Yeast Anticancer Drug Screen. Data for the mlh1 rad18 strain (AID 175)
Conditions: S. cerevisiae mlh1 rad18 strain growth inhibition; at 50.0 µM; active compounds read high
Method in brief: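 Compound-treated yeast growth, normalised to vehicle controls. Strain bears defined DNA repair mutations.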

Row | Compound | growth inhibition
1 | CC12CCC(/C(=C/N(O)/C=C3\C(=O)C4(C)CCC3C4(C)C)C1=O)C2(C)C | 0.8% (inactive)
2 | COc1ccc(C(=O)OCc2ccccc2CN2CCOCC2)cc1 | -26.4% (inactive)
3 | Cc1ccccc1C(=O)N(C(C)C)C(C)C | 1% (inactive)
4 | CCCCCCCCCCCCCCCCCCCCCC(C)C | -31.4% (inactive)
5 | CC1(C)CCCCC1=O | -14.3% (inactive)
6 | Cc1cnc(NCCCCNc2ncc(C)c(-c3ccccc3O)n2)nc1-c1ccccc1O | 4.8% (inactive)
7 | O=C(NC(CO)C(=O)N1CCCC1C(=O)OCc1ccccc1)OCc1ccccc1 (stereo not drawn) (Cbz-Ser-Pro-OBn; configuration not given here) | 7.6% (inactive)
8 | COC(=O)c1cccc(=O)o1 | 2.15% (inactive)
9 | CSC(=Nc1ccc([N+](=O)[O-])cc1C#N)NC(=O)c1ccccc1 | 9.55% (inactive)
10 | COc1ccc(CCN=C2CCC(C(=O)NCCc3ccc(OC)c(OC)c3)N2)cc1OC (stereo not given) | -4.25% (inactive)
11 | Cc1cccc(C)c1NC(=O)CCC(=O)CC(=O)C(C)C | -13.1% (inactive)
12 | CC(=O)Nc1ccc(C2CC(c3ccc([N+](=O)[O-])cc3)=Nc3ccccc3S2)cc1 (stereo not given) | 49.9% (inactive)
13 | Clc1cnnc2nc[nH]c12 | -23.2% (inactive)
14 | CC(C)(C)C1CCC2c3c([nH]c4ncccc34)C3C(=O)N(c4ccccc4)C(=O)C3C2C1 (stereo not given) | -7.85% (inactive)
15 | COc1cccc(N2C(=O)[C@H]3[C@H]4CC(C(C)(C)C)CC[C@H]4c4c([nH]c5ccccc45)[C@H]3C2=O)c1 (stereo not given in full) | -2.4% (inactive)
16 | CC1(c2nc3ccccc3[nH]2)CCC(C(=O)O)C(C)(C)O1 (stereo not given) | -32.9% (inactive)
17 | Cc1nc(C(N)=O)c(=O)[nH]c1C | 13.7% (inactive)
18 | N#CC(C#N)=CNC(=S)Nc1ccc(Cl)c(Cl)c1 | 62.5% (inactive)
19 | NC(CC(=O)O)C(=O)OCc1cccc(N=Nc2ccccc2)c1 (stereo not given) | 4.3% (inactive)
20 | Cc1ccc(/C=N/n2c(Cc3ccccc3)n[nH]c2=O)cc1 | 25.6% (inactive)

Row | Compound | growth inhibition
21 | CC(C)=CCC/C(C)=C/CC/C(C)=C/C1CCC(=O)C1(C)C (stereo not given) | -8.35% (inactive)
22 | O=C(CSc1cc(Cl)c(Cl)cc1Cl)Nc1cccc(Cl)c1 | 3.5% (inactive)
23 | COc1ccc(C2Cc3cc(OC)c(OC)cc3C(c3ccccc3)N2)cc1OC (stereo not given) | 30.5% (inactive)
24 | COc1ccc(Cc2cn(C)cc(Cc3ccc(OC)cc3)c2=O)cc1 | -4.45% (inactive)
25 | O=C1CCCC(c2ccccc2)O1 (stereo not given) | 14.7% (inactive)
26 | C[N+](C)(C)c1cc(Br)c(O)c(Br)c1 | 33% (inactive)
27 | CCOC1(C)OC2OC(COC(C)=O)C(OC(C)=O)C(OC(N)=O)C2O1 (stereo not given) | 15.2% (inactive)
28 | CC(=O)Nc1c(Cl)cc(N)cc1Cl | 4.3% (inactive)
29 | CCN(CC)c1ccc(C=O)cc1 | -11.1% (inactive)
30 | C=CNC(=S)n1nc(-c2ccccc2NC(=O)C(F)(F)F)c(=O)n(C(=S)NC=C)c1=S | 24.9% (inactive)
31 | COc1cc(/C=C2\SC(=S)N(/C=C(/C#N)C(=O)c3ccc4ccccc4c3)C2=O)cc(OC)c1OC | 31.4% (inactive)
32 | C#CCN(CC#C)C(=O)CCCCCCCCC=C | 97.2% (active)
33 | CCNc1ncnc2c1cnn2C | -8.4% (inactive)
34 | Cc1ccc(C(c2ccc(C)c(C)c2)C(O)C(O)C(O)C(O)CO)cc1C (stereo not given) | -18.4% (inactive)
35 | CCCCNS(=O)(=O)c1cc(C(=O)O)cc(C(=O)O)c1 | -1.7% (inactive)
36 | NC(=S)c1cc[n+]([O-])cc1 | -3.8% (inactive)
37 | Cc1cccc(Cl)c1NC1=NCCN1C(=O)CC(=O)c1ccccc1 | 32.7% (inactive)
38 | Clc1cccc(NNc2cccc(Cl)c2)c1 | -25.9% (inactive)
39 | CCCCCCCCCCCCCCCCOc1ccc(C(=O)O)cc1 | -16% (inactive)
40 | Cc1cc[n+](-c2nc3c([O-])n(C)c(=O)n(C)c-3n2)cc1 | 19.4% (inactive)
